# Screens from PubChem.
# A selection: hits, their analogues and other compounds. The true share with any hit is near 8%.
# KB-3-1 tox = KB-3-1 parental cell cytotoxicity | KB-3-1 viability, CellTiter-Glo ATP luminescence, 72 h | Potency, µM (highest dose often 46.1 µM), actives largely listed as cytotoxic | actives 1.4% (n = 400,000); note: nearly all actives have a fitted effect of over 60% in size
#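 Viability of parental KB-3-1 cells, measured by CellTiter-Glo luminescence, followed a 72 h incubation at 37 °C with pinned compounds in phenol-red-free DMEM containing 10% FBS.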
# HT1080NT lethal = kills 2HG-producing HT-1080-NT fibrosarcoma cells; HT-1080-NT fibrosarcoma viability, CellTiter-Glo ATP luminescence, 48 h; actives 1.6% (n = 360,000); Potency, µM (titrated, usually from 46.1 µM), hits mostly cytotoxic;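 note: NT is the 2HG producing partner of a matched IDH1 knockdown line; nearly all actives have a fitted effect of over 55% in size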
#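 HT-1080-NT fibrosarcoma cells (2HG-overproducing), 750 cells/well in RPMI with 5% FBS, dosed after 2 h and incubated 48 h at 37C. CellTiter-Glo luminescence normalized to DMSO and no-cell wells; concentration-response curves fitted and classed.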
# MCF10A rerep = DNA re-replication induction in MCF 10a cells | AID 624296 | actives 2.9% (n = 350,000) | MCF 10A DNA re-replication, Hoechst nuclear intensity, 48 h | Potency, µM (doses to about 46.1 µM), most hits filed as activators; note: nearly all actives have a fitted effect of over 50% in size
# KB-V1 MDR tox = KB-V1 MDR subline cytotoxicity; KB-V1 MDR cells viability, CellTiter-Glo, 72 h; Potency, µM (top dose mostly 46.1 µM), hits mostly cytotoxic; actives 3.4% (n = 400,000); note: nearly all actives have a fitted effect of over 60% in size
#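 qHTS viability screen in drug-selected KB-V1 MDR cells: 72 h compound treatment at 37 degrees C, ATP luminescence end point.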
# SW480 rerep = DNA re-replication induction in SW480 cells. SW480 DNA re-replication, Hoechst DNA content imaging, 48 h. Potency, µM (titrated, usually from 46.1 µM), actives largely listed as activators. actives 1.8% (n = 340,000); note: nearly all actives have a fitted effect of over 55% in size
#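 Image-based read-out: total Hoechst fluorescence of nuclei (405 nm excitation, 500-530 nm emission), with hits raising the fraction of high-intensity nuclei. SW480 colon cells incubated 48 hr with compounds at 37 C.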
# HT1080 IDH1KD tx = kills HT-1080 cells with IDH1 knockdown. HT-1080 IDH1 knockdown viability, ATP luminescence, 48 h. Potency, µM (series often up to 46.1 µM), hits mostly cytotoxic. actives 2% (n = 360,000)
#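 Assay cells: HT-1080 with IDH1 knockdown, 750 per well, RPMI/5% FBS. Exposure: 48 h at 37 °C following 2 h pre-incubation. Read: CellTiter-Glo luminescence; fitted concentration-response, curve class assigned.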
# A number is an active result; - = inactive; ? = inconclusive; . = not tested or not shown; ! = not confirmed by another sample; [ ] = remark or other dose. Calls come from the whole dose curve; as a rule, active = well fitted curve in the direction sought with a large enough effect; inconclusive = small, poorly fitted or top-dose-only effect, or another doubt; inactive = no such curve, though single readings can be large; an effect the other way counts as inactive or inconclusive.
SMILES,KB-3-1 tox,HT1080NT lethal,MCF10A rerep,KB-V1 MDR tox,SW480 rerep,HT1080 IDH1KD tx
CC(=Nc1ccccc1)C1=C(O)CSC1=O,-,-,-,-,-,-
COc1ccc(Cn2c(CO)cnc2SCC(=O)NCc2ccco2)cc1,-,.,.,-,.,.
CCC(C(=O)Nc1ccc(C)c(C)c1)n1c(=O)c(C(F)(F)F)nc2ccccc21 (centres undefined),-,.,.,-,.,.
Cc1cccc(CSC2=NCCN2C(=O)c2ccc(S(=O)(=O)N(C)C)cc2)c1,-,-,-,-,29µM,-
O=C(C1CC(=O)N(c2ccc3c(c2)OCCO3)C1)N1CCN(S(=O)(=O)c2cccc(F)c2)CC1 (centres undefined),-,-,-,21µM,-,-
COc1ccc(S(=O)(=O)Nc2c(O)ccc3ccccc23)cc1OC,-,-,16µM,-,-[9.22 µM],-
CN(C(=O)CSc1nc(N)c2c3c(sc2n1)CSC(C)(C)C3)c1ccccc1,-,-,8.2µM,-,-,-
CC(/C=C/C=C(\C)C(=O)O[C@@H]1O[C@H](CO[C@@H]2O[C@H](CO)[C@@H](O)[C@H](O)[C@H]2O)[C@@H](O)[C@H](O)[C@H]1O)=C\C=C\C=C(C)\C=C\C=C(/C)C(=O)O[C@@H]1O[C@H](CO[C@@H]2O[C@H](CO)[C@@H](O)[C@H](O)[C@H]2O)[C@@H](O)[C@H](O)[C@H]1O,.,.,-,.,-,.
O=C(O)c1cc(N/N=C/C=C/c2ccccc2)ccc1Cl,-,-,21µM,-,-,-
Cc1cccc(NC(=O)CSCC(=O)Nc2ccccc2N2CCCCC2)c1,?,-,-,16µM,?,-
Cc1ccc(N2C(=O)C3C4C=CC(C4)C3C2=O)cc1C (centres undefined),-,-,-,-,-,-
COc1ccc(C(=O)NC(=C(Cl)Cl)S(=O)(=O)c2ccc(C)cc2)cc1,?,?,10.3µM,?,13µM,?
Cc1ccc2c(c1)C(c1ccncc1)=NNC(c1ccccc1)=N2,-,-,-,-,-,-
CC(=O)/C(N=Nc1cccc(C(F)(F)F)c1)=C(\C)O,-,-,-,-,-,-
COc1ccc2c(c1)c(=O)c(C(=O)c1ccccc1)cn2Cc1ccccc1,-,-,?,-,16.4µM,-
CCCC(=O)N1CCN(c2ccc(NC(=O)c3ccc([N+](=O)[O-])o3)cc2Cl)CC1,?,16µM,1.8µM,?,-,?
CCOC(=O)c1cnc(Nc2nc3ccccc3o2)nc1CN1CCN(C)CC1,?,?,?,13µM,?,15µM
Cc1ccc(Cn2c(=N)n(CC(O)COc3ccccc3)c3ccccc32)cc1 (centres undefined),-,-,-,16µM,?,?
CCCCCCSc1cccc(-c2nc3cc(C)ccn3c2NCc2ccccc2)c1,?,?,?,?,-,?
CCOC(=O)c1sc2ncn(CC(=O)N(CC)CC)c(=O)c2c1C,-,-,15µM,-,?,-[9.24 µM]
COc1ccc2c(c1)[N+](C)(C)C(C)(C)C=C2C,-,-,-,-,-,-
CC(C)Oc1ccc(CNC(=O)C(C)n2ccc3cc(S(=O)(=O)N4CCCCCC4)ccc32)cc1 (centres undefined),-,.,.,-,.,.
CCOc1ccccc1NC(=S)NC1CCCCC1,-,-,-,23µM,-,?
O=C(Cc1ccccc1[N+](=O)[O-])NC1CC1,-,-,-,-,-,-
O=C(/C=C\c1ccco1)Oc1cccc2cccnc12,?,?,?,-,-,14.6µM
SMILES,KB-3-1 tox,HT1080NT lethal,MCF10A rerep,KB-V1 MDR tox,SW480 rerep,HT1080 IDH1KD tx
Cc1ccccc1NC(=O)c1c(NC(=O)c2ccncc2)sc2c1CCC(C(C)(C)C)C2 (centres undefined),-,.,.,?,.,.
COc1ccc(-c2cc(-c3cc(OC)ccc3O)[nH]n2)cc1,-,?,?,?,-,?
CCOC(=O)c1c(C)[nH]c(C(=O)OCC(=O)N2CCc3ccccc32)c1C,-,-,-,-,-,-
Cc1cnccc1CN(C)Cc1nc(Cc2ccccc2Cl)no1,21µM,?,-,9.2µM,-,-
CN(CCN(C)c1nc(-c2cccs2)nc2ccccc12)C(=O)OC(C)(C)C,.,-,.,.,.,-
CCn1c(SCc2ccc(OC)c(F)c2)nc2ccccc2c1=O,-,?,18.4µM,?,-,-
C/C=C(\C)CN1CCC(n2nccc2NC(=O)CCOc2ccccc2)CC1,-,-,-,-,18µM,-
CCN(C(=O)c1c(C)oc2ncnc(N3CCCCC3)c12)c1cc(C)ccc1C,-,.,.,-,.,.
CC(C)Oc1ccc(C(=O)OC(C)C(=O)Nc2nc(-c3cccc([N+](=O)[O-])c3)cs2)cc1 (centres undefined),-,-,-,-,-,-
CCOc1ccc(NC(=O)CN(C)C(=O)c2csc3c2CCCC3)cc1OCC,-,-,-,15µM,-,-
CCCCCCN1CCN(C2CN(Cc3cn(Cc4ccc(C)cc4)nn3)S(=O)(=O)C2)CC1 (centres undefined),-,-,.,?,.,23µM
c1ccc(Nc2c(-c3c[nH]c4ccccc34)nc3ccccn23)cc1,-,.,.,-,.,.
O=C(COc1ccccc1Cl)NCc1ccco1,-,-,-,-,-,-
Nc1ncnc2c1ncn2C1OC(COP(=O)(O)O)C(O)C1O (centres undefined),-,7.3µM,-,-,-,?
CCOC(=O)c1cccc(S(=O)(=O)N(CCO)Cc2cc3cc(OC)ccc3[nH]c2=O)c1,-,-,?,?,-,-
O=C1CCCc2c1cc(-c1ccccc1)n2-c1ccccc1,16µM,?,-,12µM,-,?
COC(=O)Cc1cn(-c2ncc(C(F)(F)F)cc2Cl)c2ccccc12,-,-,-,-,-,-[9.24 µM]
O=S(=O)(Nc1cccc(-n2cnnn2)c1)c1ccccc1,-,-,-,-,-,-
CCOC(=O)c1c(C)[nH]c(C)c1C(=O)Cn1nnc(-c2ccccc2C)n1,-,-,21µM,16µM,-,-
Cc1nc2ccccc2c(=O)n1NCc1cc(Br)cs1,-,-,23.1µM,-,?,-
O=[N+]([O-])c1cccc(-c2cc(-c3cc(Br)ccc3O)[nH]n2)c1,21µM,?,-,21µM,?,?
S=c1nc[nH]c2c1cnn2-c1ccccc1,?,-,-,8.2µM,-,-
Cc1ccc(Cn2c(C(=O)O)c(CNCc3ccc(OC(C)C)cc3)c3ccc(C)cc32)cc1,?,.,.,-,.,.
COc1ccccc1CNC(=O)COC(=O)Cc1cccc(F)c1,-,-,-,-,-,-
COC(=O)c1cc(=O)n2c(sc3ccccc32)c1C#N,-,-,21µM,-,23µM,-
COc1cccc(-c2nn(-c3ccc(C)cc3)cc2C(=O)NCC(c2cccs2)N2CCOCC2)c1 (centres undefined),-,-,?,-,-,-
CCc1ccccc1NC(=O)c1sc(-n2nc(C)c(Cc3ccc4c(c3)OCO4)c2C)nc1C,-,.,.,-,.,.
Cc1nc(Cc2nnc(SCC(=O)N3CCN(c4ccc(O)cc4)CC3)o2)cs1,-,-[9.24 µM],-,-,2.1µM,-
